USP30 inh – human USP30 deubiquitinase inhibition; Q70CQ3; AID 1645860; purified USP30, Ub-rhodamine cleavage fluorescence; inhibition, % at 25 µM; 47,000 compounds, 5.3% hits
USP17 block – human USP17-like deubiquitinase inhibition; A8MUK1; purified USP17, Ub-rhodamine cleavage fluorescence, 3 h; inhibition, % at 50 µM; 47,000 compounds, 6.5% hits
Target sequence (A8MUK1 whole entry, looked up): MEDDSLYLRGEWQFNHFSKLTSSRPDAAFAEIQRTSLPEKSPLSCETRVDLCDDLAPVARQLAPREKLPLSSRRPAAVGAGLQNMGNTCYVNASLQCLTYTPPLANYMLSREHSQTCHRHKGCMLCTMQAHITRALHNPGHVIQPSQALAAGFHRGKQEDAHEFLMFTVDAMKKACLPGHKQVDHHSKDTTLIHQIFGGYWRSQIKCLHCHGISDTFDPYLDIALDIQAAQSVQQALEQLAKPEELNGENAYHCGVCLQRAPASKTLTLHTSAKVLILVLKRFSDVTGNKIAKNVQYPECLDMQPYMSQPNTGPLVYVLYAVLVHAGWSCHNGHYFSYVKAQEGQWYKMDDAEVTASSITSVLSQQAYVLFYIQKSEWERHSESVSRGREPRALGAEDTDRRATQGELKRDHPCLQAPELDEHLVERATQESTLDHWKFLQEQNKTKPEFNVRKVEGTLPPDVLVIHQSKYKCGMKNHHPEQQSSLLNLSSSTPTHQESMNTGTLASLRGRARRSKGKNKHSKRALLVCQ
USP28 block – human USP28 deubiquitinase inhibition | AID 1645857 | Q96RU2 | 47,000 compounds, 3% hits | purified USP28, Ub-rhodamine cleavage fluorescence, 30 min | inhibition, % at 25 µM
USP8 block – blocks human USP8 ubiquitin-rhodamine cleavage; inhibition, % at 20 µM; 47,000 compounds, 4.2% hits; purified USP8, Ub-rhodamine cleavage fluorescence, 30 min
Each line names hits and unclear results; the compound was inactive in the other large screens. Only some compounds are listed: those with a hit (about 14% of all), similar ones and a draw of the others. Rule as the data show it: active = inhibition above about 30%; inactive = the rest.

COc1ccc(NC(=O)c2ccccc2OCC(=O)Nc2ccccc2C(F)(F)F)c(C)c1	USP17 block 78.7, USP8 block 51.6
Cc1ccc(CNC(=O)CCCCCn2c(=O)c3sccc3n(CC(=O)c3ccc(Cl)cc3)c2=O)cc1	none
CCN(CC)S(=O)(=O)c1ccc(/C(=C\Nc2ccc(Cl)cc2)c2ncc(C(F)(F)F)cc2Cl)s1	USP8 block 36
CCOC(=O)c1c2ccc(OCc3ccc([N+](=O)[O-])cc3)cc2n2ccccc12	USP8 block 74
Cc1nn(-c2ccc(Cl)cc2)c2[nH]c(=O)c(CNCc3ccc(F)cc3)cc12	USP8 block 76
O=C1C(NS(=O)(=O)Cc2cc(F)cc(F)c2)CCN1c1ccccc1 (stereo not given)	USP17 block 47
Cc1cc(C(=O)N2CC[C@@H]3CNS(=O)(=O)[C@@H]3CC2)no1	none
CN(Cc1ccccc1)S(=O)(=O)c1ccc(N2CCCCS2(=O)=O)cc1	USP17 block 37.0 (no result: USP30 inh, USP28 block)
CCCN1Cc2cccc(C(=O)NCc3ccc4c(c3)OCO4)c2C1=O	USP28 block 35.3
N#Cc1cccc(NC(=O)Cc2noc3ccccc23)c1	none
CCN1CCn2c(-c3cnn(C)c3)cnc2C12CCN(C(=O)NC(C)C)CC2	none
Fc1ccc(NCc2nc3ccccc3n2Cc2ccccc2)cc1	USP30 inh 42, USP28 block 33
CCOC(=O)c1ccc(NC(=O)Cn2c(=O)n(CC(=O)NCCc3ccc(OC)c(OC)c3)c(=O)c3sccc32)cc1	USP30 inh 66.2
O=C(NCc1cc(=O)n2c(n1)CNCCC2)C1CC1	none
COc1cc(-c2nc(C(N)=O)c3[nH]c(=O)n(-c4ccc(C)cc4)c3n2)cc(OC)c1OC	USP30 inh 45.4, USP17 block 74.7
CCCCOc1ccc(C(=O)Nc2c3c(nn2-c2ccccc2C)CSC3)cc1	USP17 block 45.9
CC(=O)N1CCN(C(=O)c2c3c(nc4ccccc24)/C(=C/c2ccccc2)CCC3)CC1	none
COc1ccc(CC(=O)Nc2ccccc2-c2ccccc2NC(=O)Cc2ccc(OC)cc2)cc1	none
CN(C)CCc1cc2c(c3c1ccc1ccccc13)OCO2	USP30 inh 31.3, USP28 block 74.7
COc1ccc(CCNC(=O)C(=O)NCc2ccc(Cl)cc2)cc1OC	USP17 block 41
COc1ccc(OC)c(S(=O)(=O)Nc2cccc(-c3nnc(-c4ccccc4)o3)c2)c1	none
COc1ccc(-c2nn(-c3ccccc3)cc2/C=C/C(=O)Nc2ccc(C(C)=O)cc2)cc1OC	USP30 inh 84, USP17 block 55, USP28 block 48
O=C(COc1cc2oc(=O)c3c(c2cc1Cl)CCC3)N1CCCC1	none
Cc1ccc(CS(=O)(=O)c2cn(CC(=O)NCCc3ccccc3)c3ccccc23)cc1	none
COc1ccc(-c2nnc(SCc3ccccc3C#N)o2)c(OC)c1	USP30 inh 50.2
O=C(COc1ccc(C(=O)c2ccccc2)cc1)Nc1cccnc1	none
Cc1ccccc1C(=O)N1CCN(C2CCN(Cc3cc4ccccc4o3)CC2)C(=O)C1	none
COc1cccc(C(=O)Cn2c(=O)n(CCCC(=O)NCc3ccco3)c(=O)c3ccc(Cl)cc32)c1	none
Cc1ccc(C)c(S(=O)(=O)N2CCN(c3ccc4nnc(-c5ccco5)n4n3)CC2)c1	USP30 inh 41.0, USP17 block 63.5, USP28 block 45.9, USP8 block 76.1
Cc1cc(-c2cncnc2-c2ccc(CNC(=O)C(C)C)cc2)on1	none
O=c1cc(CN2CCN(Cc3ccccc3)CC2)c2cc3c(cc2o1)CCC3	none
O=C(C1CC1)N1CCC2(C1)c1ccccc1S(=O)(=O)N2Cc1ccc(F)cc1 (stereo not given)	USP30 inh 35.6
CCCc1cc(C(=O)N2CCC3(C/C=C/COc4ccccc4C(=O)NCCNC3=O)CC2)no1	none
O=C(COc1ccccc1F)N1CCSc2ccc(Cl)cc21	USP30 inh 34.2, USP17 block 31.5, USP28 block 41.4
CCOC(=O)c1cc(-c2ccccc2)sc1NC(=O)c1ccc2c(c1)OCCO2	none
O=S(=O)(c1cccc(F)c1)N1CCOCC1CCc1cnccn1 (stereo not given)	none
CCS(=O)(=O)N1CC(=O)N(c2ccc(C)cc2C)C(C)(C(=O)NC2CCCCCC2)C1 (stereo not given)	none
O=C(CSc1ncnc2c1nnn2Cc1ccccc1)Nc1ccc2c(c1)OCCO2	none
COc1cccc(N2C(=O)N(CC(=O)NCc3ccc(Cl)cc3)c3ccccc3S2(=O)=O)c1	USP30 inh 43.4, USP17 block 78.5
Nc1nccc(/C=C/c2c(Cl)cccc2Cl)n1	USP17 block 31.5
Cc1cccc(C(=O)Nc2nc3c(s2)CCC3)c1	USP28 block 38.1
CC(C)n1nccc1-c1cnc(CC2CCN(S(C)(=O)=O)C2)cn1 (stereo not given)	none
O=C(Cn1c(=O)c(N2CCOCC2)nc2ccccc21)NCc1ccc2c(c1)OCO2	none
O=C(Nc1cccc(F)c1)Nc1cccc(-c2nnc(-c3ccccc3)o2)c1	USP30 inh 91, USP17 block 89, USP28 block 72, USP8 block 31
Cc1ccccc1[C@H]1C[C@@H](O)[C@@H](O)[C@@H]1NCc1ccccc1	none
COc1ccc(NC(=O)CSc2ncnc3c2oc2ccccc23)c(OC)c1	USP17 block 32.1
Cc1ccc(Cn2nnc3c(=O)[nH]c(C4CCN(C(=O)c5ccccc5)CC4)nc32)cc1	USP30 inh 43
O=C(CSc1nc(-c2ccccc2)c2ccccc2n1)NCCc1ccccc1	USP17 block 31.4
Cc1nn(-c2ccccc2)c(C)c1S(=O)(=O)Nc1cccnc1	none
Cc1ccc(CS(=O)(=O)c2cn(CC(=O)NCc3ccco3)c3ccccc23)cc1	USP17 block 37.0, USP8 block 34.0
O=C(NC(Cc1ccccc1)c1ccc2c(c1)OCCO2)c1ccco1 (stereo not given)	none
O=C(CNc1ccc(Cl)cc1F)Nc1ccc(S(=O)(=O)N2CCCC2)cc1	none
COC(=O)c1ccc(C(=O)Nc2cc3ccccc3cc2NC(=O)c2ccc(C(=O)OC)cc2)cc1	USP30 inh 40.8, USP17 block 68.2
COc1cc2c(=O)n(CCC(=O)NCc3ccco3)c(=O)n(CC(=O)Nc3c(C)cccc3C)c2cc1OC	USP30 inh 30.0, USP17 block 60.7, USP28 block 64.8, USP8 block 37.8
CCc1ccc(NC(=O)Cn2c(N3CCOCC3)nc3cc(C)n(C)c3c2=O)cc1	USP30 inh 33, USP17 block 40
Cn1c(CN2CCCCCC2)nc2cc(NC(=O)c3ccccc3)ccc21	USP17 block 50.8
COc1ccccc1CCNC(=O)C(=O)c1c(C)n(C)c2ccccc12	none
O=C(O)c1ccccc1C(=O)Nc1ccc(SC(C(=O)Nc2cccc(Cl)c2Cl)c2ccccc2)cc1 (stereo not given)	none
O=C(Cn1c(Cc2ccccc2)nc2ccccc21)N1CCc2ccccc21	USP30 inh 32.4, USP8 block 48.6
O=S(=O)(c1ccccc1Cl)N1CCN(c2ccc3nnc(-c4ccco4)n3n2)CC1	USP30 inh 38.5, USP17 block 72.0, USP28 block 33.8, USP8 block 49.7
COc1ccc(OC)c(S(=O)(=O)N2CCN(Cc3nnnn3-c3ccccc3)CC2)c1	none
CCN1C(=O)c2cccnc2Sc2cc(NC(=O)c3ccc(Cl)s3)ccc21	USP28 block 50.8
